Source: PubChem BioAssay (National Center for Advancing Translational Sciences (NCATS))
Vif-APOBEC3G blk = blocks the Vif interaction with human APOBEC3G. 410,000 compounds, 0.076% hits. AID 602310. Potency, µM (series often up to 46.1 µM), for the others: top-dose activity, negative = active, most hits filed as inhibitors. HeLa A3G-eYFP + Vif (tagged APOBEC3G with the HIV-1 protein that degrades it), YFP fluorescence, overnight. Q9HC16; note: % is set by controls: 0 for no effect and ±100 for the full control effect; nearly all actives have a fitted effect of over 60% in size
Target sequence (Q9HC16 whole entry, looked up): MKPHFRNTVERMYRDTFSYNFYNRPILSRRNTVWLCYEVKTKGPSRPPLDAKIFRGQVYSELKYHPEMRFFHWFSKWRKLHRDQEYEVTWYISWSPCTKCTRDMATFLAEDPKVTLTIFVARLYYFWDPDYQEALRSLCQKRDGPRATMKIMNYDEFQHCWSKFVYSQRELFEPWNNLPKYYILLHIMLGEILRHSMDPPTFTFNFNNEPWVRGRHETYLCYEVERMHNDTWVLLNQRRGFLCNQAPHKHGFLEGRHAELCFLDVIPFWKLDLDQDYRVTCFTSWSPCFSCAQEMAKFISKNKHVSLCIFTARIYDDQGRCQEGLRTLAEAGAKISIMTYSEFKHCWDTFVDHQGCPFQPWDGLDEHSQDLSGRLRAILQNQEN
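HeLa cells stably expressing Vif and C-terminally eYFP-tagged A3G, seeded overnight at 37 deg C, then exposed to compound by pintool overnight at 37 deg C. Rise in yellow fluorescence (Ex 488/Em 500-530, Acumen) marks blocked Vif-driven A3G degradation.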
Vif-A3F inh = blocks the Vif interaction with APOBEC3F. Potency, µM (doses to about 46.1 µM), without a hit: at the highest dose activity, negative = active. HeLa A3F-eYFP + Vif (tagged APOBEC3F with the HIV-1 protein that degrades it), YFP fluorescence increase. 390,000 compounds, 0.2% hits; note: % of control where 0% means no effect; nearly all actives have a fitted effect of over 65% in size
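Fluorescence increase (Ex 488/Em 500-530) after overnight compound treatment at 37 deg C flags inhibition of Vif-driven A3F-eYFP loss in stable HeLa A3F-eYFP/Vif cells seeded overnight beforehand.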
Epigenetic derep = epigenetic control regulation, reporter derepression. murine LDR cells, GFP reporter derepression, 30 h. Potency, µM (doses to about 53.9 µM), inactives show at the highest dose GFP activation, most hits filed as activators. 280,000 compounds, 0.2% hits. AID 1865; note: % of control where 0% means no effect; nearly all actives have a fitted effect of over 60% in size
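Reporter derepression read as number of fluorescent GFP-positive objects, 20-120 um in size, counted by laser-scanning cytometer. Mouse LDR line with an epigenetically silenced CMV-GFP locus; compound incubation 30 h, 37 C.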
The depositor's hits bear a star. Shown are actives, neighbours in structure and some others; about 0.34% of the full set was active somewhere. Calls come from the whole dose curve; as a rule, active = well fitted curve in the direction sought with a large enough effect; inconclusive = small, poorly fitted or top-dose-only effect, or another doubt; inactive = no such curve, though single readings can be large; an effect the other way counts as inactive or inconclusive. Potency is the fitted concentration of half-maximal effect.

Screening Oc1ccc(Br)cc1C1C=C(c2ccc3c(c2)OCO3)NC(c2c(F)cccc2Cl)N1 (stereo not given) returned Vif-APOBEC3G blk -22%.
O=C(NCCc1csc2nc(-c3cccc(F)c3)nn12)c1ccc(Br)o1 was read as Vif-APOBEC3G blk -6%, Vif-A3F inh 2% and Epigenetic derep 4%.
For CC(C)(C)n1ncc2c(=O)n(Cc3ccc(C(F)(F)F)cc3)cnc21 the results were Vif-APOBEC3G blk 1%.
Cc1ccc(CCNC(=O)CCCn2c(=O)c3ccccc3n(CC(=O)Nc3cc(Cl)ccc3C)c2=O)cc1 was read as Vif-APOBEC3G blk 2%, Vif-A3F inh -17% and Epigenetic derep 5%.
Screening Cc1ccc(NC(=O)c2sc3nc(-c4ccncc4)ccc3c2N)cc1 returned Vif-APOBEC3G blk inconclusive, Vif-A3F inh inconclusive and Epigenetic derep 22µM*.
O=C1C(=Cc2cccn2-c2ccccc2)C(=O)c2ccccc21 was read as Vif-APOBEC3G blk inconclusive, Vif-A3F inh 28µM* and Epigenetic derep 11µM*.
`O=C(NC(=S)N1CCN(c2ccccn2)CC1)c1ccccc1` gave Vif-APOBEC3G blk 2%, Vif-A3F inh 22µM* and Epigenetic derep -2%.
Screening Cn1c(/C=C/c2ccc([N+](=O)[O-])o2)nc2ccccc2c1=O returned Vif-APOBEC3G blk 2.8µM*, Vif-A3F inh 11µM* and Epigenetic derep inconclusive.
`COc1ccc(OC)c2c(/C=C/c3c(C)[nH]c4ccccc34)ccnc12` gave Vif-APOBEC3G blk 0%.
For CCCCC(=O)NC(c1ccccc1OC)c1ccc2cccnc2c1O (stereo not given) the results were Vif-APOBEC3G blk -25%, Vif-A3F inh -11% and Epigenetic derep 3.5µM*.
For CCN1/C(=C/c2ccc3cc(C)ccc3[n+]2CC)Sc2ccccc21 the results were Vif-APOBEC3G blk -8%, Vif-A3F inh -172% and Epigenetic derep inconclusive.
`N#C/C(=C\c1ccc(N2CCOCC2)o1)c1nc2ccccc2[nH]1` gave Vif-APOBEC3G blk 2%, Vif-A3F inh inconclusive and Epigenetic derep 13µM*.
For CC(=O)c1ccc(Nc2c([N+](=O)[O-])ccc3nonc23)cc1 the results were Vif-APOBEC3G blk -1% and Vif-A3F inh -7%.
O=C1NC(=S)SC1=Cc1ccc2c(c1)OCO2 was read as Vif-APOBEC3G blk 1% and Vif-A3F inh 10%.
`O=C1/C(=C\c2ccc(O)c(O)c2)SC(=S)N1Cc1ccccc1` gave Vif-APOBEC3G blk 22µM* and Vif-A3F inh inconclusive.
`O=C(Nc1ccc(Br)cc1F)N1CC=C(c2c[nH]c3ccccc23)CC1` gave Vif-APOBEC3G blk inconclusive, Vif-A3F inh -24% and Epigenetic derep inconclusive.
COc1ccccc1NC(=O)c1oc2ccccc2c1NC(=O)c1cccc(OC)c1OC was read as Vif-APOBEC3G blk 5.6µM*, Vif-A3F inh -12% and Epigenetic derep 2%.
For CC(C)N1CCc2c(sc(NC(=O)Cc3ccccc3)c2C(N)=O)C1 the results were Vif-APOBEC3G blk 7% and Vif-A3F inh -17%.
For CCCCCCCCCCCCCCCC[n+]1ccc(C)cc1 the results were Vif-APOBEC3G blk -1%.
CCOc1ccc2nc(NC(=O)c3nc(SC(C)C)ncc3Cl)sc2c1 was read as Vif-APOBEC3G blk 2%, Vif-A3F inh 5µM* and Epigenetic derep 4%.
For CCOC(=O)/C(C#N)=C\c1ccc(CC)s1 the results were Vif-APOBEC3G blk 0%, Vif-A3F inh -8% and Epigenetic derep 2%.
`CC(=O)c1ccc(NC(=O)c2cn3c4c(ccc(Cl)c4c2=O)OC(C)C3)cc1` (stereo not given) gave Vif-APOBEC3G blk 1%, Vif-A3F inh -15% and Epigenetic derep 2%.
Screening Cc1nc2ccc(NC(=O)c3cc(S(=O)(=O)N(C)c4ccccc4)ccc3Cl)cc2s1 returned Vif-APOBEC3G blk -10%, Vif-A3F inh 22µM* and Epigenetic derep 4%.
`CC(C)(C)n1ncc2c(=O)n(Cc3ccc(Cl)cc3C(F)(F)F)cnc21` gave Vif-APOBEC3G blk 0%.
`C=CCOC(=O)C1=C(C)NC(C)=C(C(=O)OCC=C)C1c1cn(-c2ccccc2)nc1-c1ccco1` gave Vif-APOBEC3G blk 8.9µM*, Vif-A3F inh -13% and Epigenetic derep 3%.
`COc1ccc(CCNC(=O)Cn2cc(S(=O)(=O)Cc3ccccc3Cl)c3ccccc32)cc1OC` gave Vif-APOBEC3G blk 3%, Vif-A3F inh -4% and Epigenetic derep -1%.
`N=c1n(CC(=O)c2ccc(Br)cc2)c2ccccc2n1Cc1ccccc1` gave Vif-APOBEC3G blk -14% and Vif-A3F inh 7%.
`Cc1ccc2[nH]c(C)c(/C=C/c3cc[n+](C)cc3)c2c1` gave Vif-APOBEC3G blk 1.3µM* and Vif-A3F inh -372%.
CC(Nc1oc(-c2ccc(COc3ccccc3)o2)nc1C#N)c1ccccc1 (stereo not given) was read as Vif-APOBEC3G blk -15%, Vif-A3F inh 10µM* and Epigenetic derep 3%.
Screening N#Cc1ccc(-c2cccs2)nc1SCc1ccc(Cl)cc1Cl returned Vif-APOBEC3G blk -4%, Vif-A3F inh -3% and Epigenetic derep 0%.
For Cc1ccc(C)c(NC(=O)C2CCCN2S(=O)(=O)c2ccc3c(c2)CCCC(=O)N3)c1 (stereo not given) the results were Vif-APOBEC3G blk 2%, Vif-A3F inh -1% and Epigenetic derep 0%.
O=C(CSc1nc2ccccc2s1)CSc1nc2ccccc2s1 was read as Vif-APOBEC3G blk -2%, Vif-A3F inh -16% and Epigenetic derep 0%.
CCN(c1ccccc1)c1ccc2cc(S(=O)(=O)N3CCCC3)ccc2n1 was read as Vif-APOBEC3G blk 0%, Vif-A3F inh -1% and Epigenetic derep 2%.
`O=[N+]([O-])c1ccc(/C=C/C2=NN(c3ccccc3)C(c3ccco3)C2)cc1` (stereo not given) gave Vif-APOBEC3G blk -14%, Vif-A3F inh inactive and Epigenetic derep 0.79µM*.
For O=C(C(=O)N1CC=C(c2ccccc2)CC1)c1c[nH]c2ccccc12 the results were Vif-APOBEC3G blk -4%, Vif-A3F inh -13% and Epigenetic derep -1%.
`COc1cc(/C=C2\SC(=S)N(CCC(=O)Nc3ccccc3)C2=O)cc(OC)c1OC` gave Vif-APOBEC3G blk inconclusive, Vif-A3F inh inconclusive and Epigenetic derep -11%.
`CC(C)c1cccc(C(C)C)c1NS(=O)(=O)c1cccs1` gave Vif-APOBEC3G blk -9%, Vif-A3F inh -1% and Epigenetic derep -1%.
O=C(CN1C(=O)S/C(=C\c2ccccn2)C1=O)Nc1ccccc1 was read as Vif-APOBEC3G blk 2% and Vif-A3F inh -5%.
For CC(=O)N1CCc2c(sc(NC(=O)CSc3ccc(F)cc3)c2-c2nc3ccccc3s2)C1 the results were Vif-APOBEC3G blk -4%, Vif-A3F inh -17% and Epigenetic derep 8%.
For O=C(Nc1nc(-c2ccccn2)cs1)c1ccc(Cl)s1 the results were Vif-APOBEC3G blk inconclusive, Vif-A3F inh -20% and Epigenetic derep 22µM*.
O=C(Nc1ccc(Cl)cc1)Nc1ccon1 was read as Vif-APOBEC3G blk 20µM* and Vif-A3F inh 1%.
`COc1cc(/C=C2\SC(=S)N(NC(=O)c3cccc(O)c3)C2=O)ccc1O` gave Vif-APOBEC3G blk -15% and Vif-A3F inh inconclusive.
Screening Cn1ncc(Br)c1C(=O)NC(=S)N1CCN(c2ccccn2)CC1 returned Vif-APOBEC3G blk -2%, Vif-A3F inh inconclusive and Epigenetic derep 1%.
Cc1cccn2c(=O)c(/C=C(\C#N)C(N)=O)c(Oc3ccccc3)nc12 was read as Vif-APOBEC3G blk 0%, Vif-A3F inh -4% and Epigenetic derep 0%.
